ChEMBL document CHEMBL3988442, “University of Dundee, Small-Polar-MMV Screening Library” (2021)
Screen size: about 38,000 compounds; about 1,200 (3.2%) showed an effect of 50% or more. The median lay at about -58%. Many of the other results were omitted from the sample, so strong results are more common in it than they were.

test system: Plasmodium falciparum; assay: Calibr Malaria Delayed Death Assay SOP; format: functional, organism-based; set-up: scale not given: in the data most compounds retested in dose-response had high values; conditions: concentration 4.99e-06 (unit not given; other assays of the set use mol/L)

Compound	Percent Effect [%]
Cc1cc(N2CCCN(Cc3ccc(C)o3)CC2)ccn1	32.48
CC(C)S(=O)(=O)CCN1CCN(C(C#N)c2ccccc2)CC1 (centres undefined)	-69.53
CO[C@@H]1CN(c2ccccc2)S(=O)(=O)[C@@]12CCNC2	-24.96
Cc1cccnc1[C@H](C)Nc1nc(-c2cccnc2)nc2c1CNC2	77.9
OC1(CNCc2ccc(F)c(C(F)(F)F)c2)CCOC1 (centres undefined)	-5.548
CS(=O)(=O)CC(=O)N1C[C@H]2CCC[C@@]2(COCc2ccncc2)C1.O=C(O)C(F)(F)F	-43.79
FC(F)(F)c1cc(-c2cccs2)nc(N2CCN3CCCC3C2)n1 (centres undefined)	-49.64
NC(=O)CNC1(c2ccc(Cl)cc2)CCCC1	-116.4
CC(C)Oc1ccccc1NC(=O)N1CCC(n2cncn2)CC1	-58.88
CN(Cc1cccs1)c1cc(N2CCCC2CO)ncn1 (centres undefined)	-120.2
CCc1nc(C2CCCN2Cc2cnc(C)cn2)no1 (centres undefined)	-15.63
CC(C)C[C@H](N)C(=O)N1CCSc2ccccc2C1.Cl	47.22
c1cnnc(N2CCCC2CNc2ncnc3c2CCC3)c1 (centres undefined)	-141.7
CCCc1nc(N2CCCC(C)C2)c2c(n1)c(C)nn2CC (centres undefined)	-54.34
O=C(O)C(F)(F)F.O=C(O)C(F)(F)F.c1cncc(C2COC3(CCN(Cc4ccsc4)CC3)C2)c1 (centres undefined)	12.38
CCN1CCC2(CC1)CC(Nc1ncccn1)CO2 (centres undefined)	-15.58
CCC(=O)N(C)C1CCN(Cc2ncc(C)c(OC)c2C)CC1	-107.4
O=C(O)C(F)(F)F.O=C(c1cccs1)N1CCOCC2(C1)CN(c1cccnc1)C(=O)CO2 (centres undefined)	-98.48
CN1CC(=O)N(c2ccccc2)CC12CCN(C(=O)CC1CC1)C2.O=C(O)C(F)(F)F (centres undefined)	-38.66
O=C(O)C(F)(F)F.c1cncc(CN2C[C@H]3CCC[C@@H](CNc4cnccn4)[C@H]3C2)c1	-3.57
O=C(NCC(O)CO)Nc1cc(Br)ccc1F (centres undefined)	-140
FC(F)(F)c1ccc2nc([C@H]3CCN(C4CCCCC4)C3)[nH]c2c1	83.6
COc1c(C)cnc(CN2CCC(C(=O)N(C)C)CC2)c1C	-25.53
CN1CCN(c2ccc(Br)cc2NC(=O)c2ccco2)CC1	52.34

Compound	Percent Effect [%]
CC(NC(=O)N1CCC1)c1ccc(S(N)(=O)=O)cc1 (centres undefined)	-105.8
CCc1ccccc1OCCN(C)C(=O)CN1CCCC1	75.23
Cc1cncc(C(=O)N[C@@H]2CC[C@@H](N3CCOCC3)[C@@H]2O)c1	-132.2
CC(C)NC(=O)CNC(C)c1c(F)cccc1Cl (centres undefined)	-63.71
Cc1ccc(CN(CCN(C)C)Cc2nc3ccccc3[nH]2)s1	60.93
Cc1noc(C)c1CN1CCO[C@H]2CN(Cc3ccc(F)cc3)C[C@H]21.O=C(O)C(F)(F)F.O=C(O)C(F)(F)F	54.02
O=C(Nc1cn[nH]c1)N1CCCCCC1c1ccncc1 (centres undefined)	-103.8
CCOc1cccc(C(C)NC(=O)N2CCC(C(N)=O)CC2)c1 (centres undefined)	-34.65
c1cncc(CN2CCCC3(COCCN(c4cncnc4)C3)C2)c1 (centres undefined)	-38.46
CCc1ccc2nc(C)cc(C(=O)NC[C@@H]3CCNC[C@H]3O)c2c1	-50.87
Cc1cccc(-n2c(C)cc(=O)[nH]c2=O)c1C	-21.52
Cc1nn(C)c2nc(NCCCN3CCCC(C(N)=O)C3)sc12 (centres undefined)	-133.1
CSc1ccc(CN(CCO)C(=O)CCc2ccc(O)cc2)cc1	-83.46
CC(C)(N)C(=O)N1CCCC1c1cncc(Oc2ccccc2)n1 (centres undefined)	77.57
CSCC(=O)N(Cc1ccccn1)Cc1ccccc1C	-232.7
CN(Cc1ccccc1)CC1CC2(CO1)CN(Cc1nccs1)C2 (centres undefined)	3.92
Cc1cc(C(=O)N2CCCC2)ccc1NCc1nc(CC(C)C)no1	-36.08
CCc1ccc(S(=O)(=O)N2CCCC(c3ncc[nH]3)C2)s1 (centres undefined)	13.27
CCN(CC)C(CNS(=O)(=O)c1ccc(C(=O)NC)cc1)c1ccco1 (centres undefined)	-34.47
CC(C)N1C[C@@H](CO)[C@H](c2ccccc2)S1(=O)=O	-2.146
Cl.Cn1nc(C2CCCN(Cc3ccccc3)C2)c2nccnc21 (centres undefined)	-32.54
COc1cc(C2CC(=O)Nc3c2nc2n3CCCC2)cc(OC)c1O (centres undefined)	-209
CCn1ccnc1CN(C)C(=O)Cn1ccc2ccccc2c1=O	-48.52
CN(C)C1CCN(C(=O)c2ccnn2-c2ccc3ccccn23)CC1.O=C(O)C(F)(F)F	-10.05

Compound	Percent Effect [%]
CC(=O)N1CCC2(CC1)C(=O)N(c1cccnc1)c1ccc(F)cc12	-45.42
C[C@@H]1CN(C(=O)C2CCS(=O)(=O)CC2)C[C@@]1(O)C1CC1	-43.61
Cc1noc(C)c1CN1CC[C@H](OCC2CC2)[C@@H](Cc2ccccc2)C1	60.12
COc1cccc(CN2CC(O)CN(C(=O)C(C)(C)C)CC2=O)c1OC (centres undefined)	-124
CN1CCCN(C[C@@H]2CN(C(=O)N3CCOCC3)C[C@@H]2CO)CC1	-70.22
NCC1Cc2cc(-c3cncc(C(=O)N4CCCCC4)n3)cc(F)c2O1 (centres undefined)	51.14
COCCN(C)C(=O)NCCc1coc(-c2ccc(C)cc2)n1	-79.36
c1ncn(CC2CCCN(Cc3noc(C4CC4)n3)C2)n1 (centres undefined)	-140.8
CCC(=O)N1CCc2onc(CNS(C)(=O)=O)c2C1	-110.9
OCCCN1CCc2[nH]nc(C(c3ccccc3)c3ccccc3)c2C1	71.73
CCN1CCCN(S(=O)(=O)c2cc3ccccc3o2)CC1	83.88
Cc1ccc(S(=O)(=O)NCCc2ccoc2)s1	-129
Cc1cc(C)c(Cn2cncn2)cc1CN1CC[C@H]2CC[C@@H](C1)N2	12.41
CCC(=O)NCC(=O)NC(C)c1ccc(OCCC(C)C)cc1 (centres undefined)	22.17
CCC(CO)NCc1ccc(-c2ccc(Br)cc2)o1.Cl (centres undefined)	45.11
CC1CCN(Cc2ccc(CNC(=O)c3ccn(C)c(=O)c3)cc2)CC1	-16.27
Cc1ccnc(OCC(=O)N2CCCC2)n1	-75.67
CNCC(=O)NC1CC(C)(C)Cc2nc(C(C)(C)C)ncc21 (centres undefined)	3.513
CCCNS(=O)(=O)c1ccc2[nH]c(=O)cc(C)c2c1	-19.76
Fc1ccc(CN2CCCCC2Cn2cncn2)c2ncccc12 (centres undefined)	64.52
O=C(c1cscn1)N1CCc2ncc(CN3CCOCC3)n2CC1	-41.39
Cc1n[nH]cc1C(=O)NCc1cccnc1N1CCc2ccccc2C1	75.05
Cc1ccc(CN(C)C(=O)c2ccc(NC3CC3)nc2)o1	-155.8
CC(O)(CCc1ccccc1)CNC(=O)c1cccs1 (centres undefined)	-19.61

Compound	Percent Effect [%]
COc1cccc2c1OCC(Cc1cc(C(N)=O)ccn1)C2 (centres undefined)	-54.91
Cn1cc(CN2CC[C@@H]3[C@H]2CCC(=O)N3c2ccccc2)cn1.O=C(O)C(F)(F)F	-62.18
CN(C)C(=O)N1CC2(CCNCC2)c2cc(Cl)ccc21.Cl	23.36
CC(NCc1cnc(N2CCOCC2)nc1)c1ccc(Cl)s1.Cl (centres undefined)	-27.68
CNC(=O)CCN(C)CC1(c2ccc(Br)cc2)CC1	86.7
NCC1Cc2cccc(-c3nccc(N4CCC(O)CC4)n3)c2O1 (centres undefined)	16.4
CC(C)Cc1nc(NC(=O)c2cccnc2)n[nH]1	-46.29
CCS(=O)(=O)N1CC[C@@H]2[C@H](CC1)N(Cc1cccnc1)CCS2(=O)=O.O=C(O)C(F)(F)F.O=C(O)C(F)(F)F	-78.89
Cc1ccnc(NC(=O)C2CCN(CCCn3ccnc3C)CC2)c1	23.63
CN1CCCc2c1nc1c(c2N)CCCC1.O=C(O)C(=O)O	75.22
CCNc1ncc2c(n1)CN(c1ccc(OC(F)(F)F)cc1)C2=O	14.47
Cc1cccc2c1OCCC2NCc1c(C)nn(C)c1N(C)C (centres undefined)	-2.294
Cc1cc(NC(=O)C(C#N)Cc2cnn(C)c2C)no1 (centres undefined)	-0.6706
O=C(c1cnccn1)N1C[C@@H]2CC[C@H](C1)N(S(=O)(=O)c1cccnc1)C2	-81.69
CSCC(=O)N1CCOC(c2nc(C(C)(C)C)n[nH]2)C1 (centres undefined)	-128.5
C1CCC(CO[C@@H]2CC[C@H]3[C@H]2OCCN3CC2CCOCC2)C1.O=C(O)C(F)(F)F	-55.18
COCCN(C)[C@@H]1c2ccccc2C2(CCNCC2)[C@H]1O	-111.9
CCC(c1ccncc1)N(C)S(C)(=O)=O (centres undefined)	-63.43
Cl.Clc1ccc(-c2ccc(C3CNCCO3)nc2)cc1 (centres undefined)	85.23
O=C(c1ccc2[nH]c(=O)[nH]c2c1)N1CCC(Nc2cccnn2)CC1	-46.87
COc1ccccc1C(=O)Nc1c(F)c(C(=O)N2CCCC2)nn1C	-139.8
COCCN(C)C[C@@H]1CN(C(=O)NC2CCCCC2)C[C@@H]1CO	-45.61
